The source made the active and inactive calls.

Assay [1] is described as follows: compounds binding Alexa647 anti-His antibody – biochemical, small-molecule microarray, 635 nm fluorescence, artefact control for SMM control protein annotation, primary screen (AID 1128).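 Also: score merges feature fluorescence with signal-to-noise for each printed compound spot.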 Particulars: higher = more signal.
For assay [2], the system named is Human papillomavirus type 1a E7 protein (residues 1-88). The experiment in a line: HPV1a E7 small-molecule binders, primary screen, biochemical, small-molecule microarray, residues 1-88, 635 nm (AID 1129). To be noted: small-molecule microarray binding, fluorescence 635 nm; higher = more signal.
Assay [3] deals with Focal adhesion kinase 1 (Homo sapiens) (UniProt Q05397). Put plainly: PTK2 protein binding on printed compound slides – biochemical, small-molecule microarray, 635/667 nm fluorescence, BSA, DTT, primary screen (AID 1130).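 Also: composite of spot emission at 667 nm and signal to noise over triplicate slides.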 To be noted: 635 nm fluorescence, higher = more signal.
Assay [4] deals with Fibrinogen (Alexa647-labelled). Put plainly: Alexa647-fibrinogen binding to printed small molecules – biochemical, small-molecule microarray, 635/667 nm fluorescence, artefact control for SMM control-protein annotation, profiling panel (AID 1131).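 Also: z-score merges 667 nm fluorescence with per-spot signal-to-noise over triplicate slides.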 Particulars: fibrinogen-A647 binding fluorescence, higher = more signal.
Assay [5] concerns the target Follistatin (Homo sapiens) (UniProt P19883). The experiment in a line: FST protein binding to printed compounds – biochemical, small-molecule microarray, 635/667 nm fluorescence, primary screen (AID 1132). Particulars: 635 nm fluorescence, higher = more signal.
Assay [6] addresses Fibroblast growth factor 2 (Homo sapiens) (UniProt P09038). The experiment in a line: basic fibroblast growth factor binding to printed compounds – biochemical, small-molecule microarray, 635/667 nm fluorescence, primary screen (AID 1133). Particulars: FGF2, fluorescence 635/667, higher = more signal.
The nature of assay [7]: JC-1 mitochondrial potential readout, lung cancer cells – cell-based, A549, JC-1 fluorescence, basal, 24 h, 100 nL, profiling panel (AID 1138).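 Also: A549 lung adenocarcinoma cells under basal conditions with no added stimulus; test concentration not given here.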 To be noted: higher = more signal.
Another assay deals with Lefty1. The experiment in a line: Lefty1 protein binding to printed compounds – biochemical, small-molecule microarray, 635/667 nm fluorescence, primary screen (AID 1139). To be noted: fluorescence 635/667, higher = more signal.
In assay [8] the test system is wheat germ agglutinin (Triticum aestivum), Alexa647-labelled. Put plainly: Alexa647-WGA lectin binding to printed small molecules – biochemical, small-molecule microarray, 635/667 nm fluorescence, artefact control for SMM control-protein annotation, profiling panel (AID 1140).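 Also: score merges 667 nm feature emission with signal to noise over triplicate slides.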 To be noted: WGA-A647 binding, 635 nm fluorescence, higher = more signal.
For assay [9], the target named is Luciferin 4-monooxygenase (Photinus pyralis) (UniProt P08659). The experiment in a line: inhibition of purified Photinus pyralis luciferase – biochemical, luminescence, purified enzyme, 2006 set, primary screen (AID 1141).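 Also: cell-free assay with purified firefly luciferase at 100 ng per well in PBS; test concentration not given here.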 To be noted: purified firefly luciferase, SteadyGlo luminescence, 30 min; higher = more signal, called active from +8 up or from −8 down.
Sequence of Luciferin 4-monooxygenase (Photinus pyralis) (P08659 whole entry, looked up): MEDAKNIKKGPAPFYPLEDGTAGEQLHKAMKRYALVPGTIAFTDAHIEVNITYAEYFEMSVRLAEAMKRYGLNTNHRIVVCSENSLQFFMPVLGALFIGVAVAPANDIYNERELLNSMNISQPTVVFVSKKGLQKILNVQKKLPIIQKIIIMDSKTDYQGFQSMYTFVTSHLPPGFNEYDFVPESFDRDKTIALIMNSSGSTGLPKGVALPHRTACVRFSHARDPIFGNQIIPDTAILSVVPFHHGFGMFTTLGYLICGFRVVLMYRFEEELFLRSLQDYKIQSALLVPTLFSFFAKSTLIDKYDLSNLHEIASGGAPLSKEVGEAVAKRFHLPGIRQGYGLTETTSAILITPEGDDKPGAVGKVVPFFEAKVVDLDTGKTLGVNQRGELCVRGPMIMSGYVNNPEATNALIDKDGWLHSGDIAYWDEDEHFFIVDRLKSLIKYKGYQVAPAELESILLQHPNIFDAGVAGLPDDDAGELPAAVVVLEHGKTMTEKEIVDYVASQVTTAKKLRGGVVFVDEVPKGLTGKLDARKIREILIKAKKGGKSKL

Sequence of Focal adhesion kinase 1 (Homo sapiens) (Q05397 whole entry, looked up): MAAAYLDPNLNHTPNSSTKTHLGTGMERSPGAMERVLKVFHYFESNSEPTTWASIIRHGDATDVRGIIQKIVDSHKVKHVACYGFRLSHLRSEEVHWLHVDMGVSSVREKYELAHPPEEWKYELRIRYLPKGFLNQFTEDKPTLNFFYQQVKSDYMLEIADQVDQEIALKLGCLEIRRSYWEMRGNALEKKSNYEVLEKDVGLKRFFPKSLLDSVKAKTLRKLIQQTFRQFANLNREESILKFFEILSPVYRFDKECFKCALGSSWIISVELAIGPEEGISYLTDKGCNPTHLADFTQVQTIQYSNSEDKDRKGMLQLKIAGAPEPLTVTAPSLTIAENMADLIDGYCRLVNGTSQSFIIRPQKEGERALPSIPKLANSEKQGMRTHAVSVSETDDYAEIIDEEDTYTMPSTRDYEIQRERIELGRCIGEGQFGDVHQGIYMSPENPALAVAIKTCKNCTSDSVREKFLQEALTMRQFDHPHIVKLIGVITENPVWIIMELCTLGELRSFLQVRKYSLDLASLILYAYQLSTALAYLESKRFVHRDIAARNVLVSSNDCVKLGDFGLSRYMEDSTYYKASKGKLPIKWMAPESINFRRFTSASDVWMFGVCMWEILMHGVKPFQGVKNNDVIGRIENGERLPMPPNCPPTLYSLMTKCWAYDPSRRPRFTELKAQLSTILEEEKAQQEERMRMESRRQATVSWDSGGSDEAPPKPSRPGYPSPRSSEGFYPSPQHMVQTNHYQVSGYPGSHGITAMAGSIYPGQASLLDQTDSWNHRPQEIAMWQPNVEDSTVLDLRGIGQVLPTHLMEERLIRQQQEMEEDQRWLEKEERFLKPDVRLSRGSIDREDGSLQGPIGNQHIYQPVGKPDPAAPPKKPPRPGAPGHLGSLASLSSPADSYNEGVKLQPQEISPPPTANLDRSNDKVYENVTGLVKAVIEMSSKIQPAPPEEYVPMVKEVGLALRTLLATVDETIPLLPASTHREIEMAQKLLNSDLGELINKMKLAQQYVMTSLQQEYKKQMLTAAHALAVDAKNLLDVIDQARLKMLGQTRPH
Sequence of Follistatin (Homo sapiens) (P19883 whole entry, looked up): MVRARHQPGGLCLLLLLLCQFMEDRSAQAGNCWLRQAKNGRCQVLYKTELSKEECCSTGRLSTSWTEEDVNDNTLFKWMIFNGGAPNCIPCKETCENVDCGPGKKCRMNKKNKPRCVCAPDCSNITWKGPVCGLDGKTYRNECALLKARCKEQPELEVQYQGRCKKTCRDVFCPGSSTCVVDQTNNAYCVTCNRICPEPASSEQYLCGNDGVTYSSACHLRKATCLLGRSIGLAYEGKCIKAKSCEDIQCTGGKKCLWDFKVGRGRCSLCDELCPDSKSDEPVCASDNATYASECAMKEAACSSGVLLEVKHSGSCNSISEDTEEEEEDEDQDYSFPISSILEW
Sequence of Fibroblast growth factor 2 (Homo sapiens) (P09038 whole entry, looked up): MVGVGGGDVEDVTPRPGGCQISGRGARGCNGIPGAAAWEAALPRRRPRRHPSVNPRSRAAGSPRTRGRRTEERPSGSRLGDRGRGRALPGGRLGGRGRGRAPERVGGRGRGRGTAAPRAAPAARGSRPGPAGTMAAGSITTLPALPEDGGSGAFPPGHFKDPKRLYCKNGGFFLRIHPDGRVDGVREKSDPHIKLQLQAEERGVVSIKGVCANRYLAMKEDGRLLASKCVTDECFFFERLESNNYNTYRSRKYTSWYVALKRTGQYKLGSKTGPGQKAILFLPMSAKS

As for `COCCOC(=O)N1C(=O)[C@@]2(c3cc(C#CCC(C(=O)OC)C(=O)OC)ccc31)[C@H](c1ccc(O)cc1)N1[C@H](c3ccccc3)[C@H](c3ccccc3)OC(=O)[C@H]1[C@@H]2C(N)=O`, the composite z-score in [1] came out at 1.54; in [2] it was 1.23; in assay [3], 0.242; in [4], 0.75; in assay [5] it was 0.857; in assay [6] it was 1.33. The composite z-score came out at 0.366 with Lefty1 and 0.252 in assay [8]. In addition, the z-score in [7] is -0.82; in assay [9], -0.78 (inactive).

Regarding `O=C(OCCF)C1=CCC(c2cccc(Cl)c2)O1` (stereo not given), the composite z-score is 0.1 in assay [1]; 0.628 in assay [2]; 0.475 in assay [3]; -0.137 in assay [4]; 0.134 in [5]; -0.211 in assay [6]. Also, the composite z-score was -0.217 with Lefty1 and 0.177 in [8]. Also, the z-score in assay [7] was -0.218; in assay [9] it was 0.08 (inactive).

For the compound `COC(=O)[C@@]1(Cc2ccccc2)[C@H]2c3cc(C(=O)N4CCCC4)n(C)c3C[C@H]2CN1C(=O)c1ccccc1`, the composite z-score in assay [1] is 1.95; in assay [2], 0.762; in assay [3] it was 1.73; in assay [4] it was 1.03; in assay [5], 0.725; in [6], -0.915. For the same compound, the figures for the composite z-score (in the assay with Lefty1; in assay [8]) were -0.0781 and 1.06, respectively. Besides, the z-score is 0.244 in assay [7] and 0.271 (inactive) in assay [9].

Take `COc1cccc(C(=O)O[C@H]2CC[C@]3(C)C4=C(CCC3C2(C)C)[C@]2(C)CC[C@H]([C@H](C)CCCC(C)C)[C@@]2(C)CC4)c1` (stereo not given in full): the composite z-score was 0.0291 in assay [1]; 0.386 in assay [2]; -0.404 in assay [3]; -0.133 in [4]; 0.649 in [5]; 0.281 in assay [6]. The composite z-score turned out to be 0.24 in the assay on Lefty1 and 0.258 in assay [8]. The z-score in assay [7] was 0.434; in assay [9] it was -0.843 (inactive).

As to `C[C@]1(C(=O)NCc2ccccc2)c2ccccc2C(=O)N(Cc2cc(F)cc(C(F)(F)F)c2)[C@H]1c1ccc(CO)cc1`, the composite z-score in assay [1] was 0.84; in assay [2], -0.184; in [3] it was -0.349; in assay [4] it was -0.582; in [5], -1.13; in [6] it was -0.278. Also, the composite z-score in the assay with Lefty1 was -1.14; in assay [8], -0.566. In addition, the z-score was 0.916 in [7] and 0.585 (inactive) in assay [9].

Turning to `CC(=O)NCCCC[C@@H]1NC(=O)[C@@H]2C[C@H](C(=O)NCCCCCCNC(=O)CS)[C@H](c3ccc(O)cc3)N2C1=O`, the composite z-score in assay [1] was found to be 3.39; in assay [2], 0.964; in [3], 0.208; in [4], 0.224; in [5], 0.304; in [6], 0.104. The composite z-score in the assay with Lefty1 turned out to be 0.236; in assay [8], 0.418. The z-score was -0.177 in assay [7] and -0.557 (inactive) in [9].

Turning to `O=C(CS)NCCCCCCNC(=O)[C@H]1C[C@H]2C(=O)N3CCC[C@H]3C(=O)N2[C@H]1c1cccc(OCCO)c1`, the composite z-score in assay [1] was 1.7; in assay [2], 1.23; in assay [3], 0.615; in assay [4], 0.0353; in assay [5], 1.28; in [6], 1.19. Further, the composite z-score in the assay on Lefty1 was 0.731; in assay [8], 0.658. Besides, the z-score is -0.145 in assay [7] and -0.135 (inactive) in [9].

With `C=CCC(OC(C)=O)[C@@H]1[C@@H](N(Cc2cccc3ccccc23)C(=O)c2ccc(C)cc2)c2cc(OCCCO)ccc2N1C(=O)Cc1ccc(OC)cc1` (stereo not given in full), the composite z-score in [1] is 0.0508; in assay [2] it was -0.0914; in assay [3], 0.183; in assay [4] it was 0.342; in [5] it was 0.695; in assay [6] it was -0.148. Besides, the composite z-score in the assay on Lefty1 came out at 0.203; in assay [8] it was 0.275. For the same compound, the z-score in [7] is 1.3; in assay [9], 0.0544 (inactive).

Take `CCCCC=C[C@@H](NC(=O)c1ccco1)c1ccccc1`: the composite z-score is 0.34 in assay [1]; -1.19 in [2]; -0.0668 in [3]; 1.01 in assay [4]; 0.487 in assay [5]; 0.133 in assay [6]. Moreover, the composite z-score with Lefty1 was -0.337; in assay [8] it was 0.653. The z-score in assay [7] was -0.881; in assay [9], 2.18 (inactive).

Turning to `CCCC[C@@H]1C[C@H]1[C@@H](NC(=O)c1ccc(-c2ccccc2)cc1)c1ccc(-c2ccccc2)cc1`, the composite z-score worked out at 0.0916 in assay [1]; 0.481 in assay [2]; 0.504 in assay [3]; 0.348 in assay [4]; 1.37 in [5]; 0.271 in [6]. Moreover, the composite z-score in the assay with Lefty1 is 0.971; in assay [8], 0.249. Further, the z-score in assay [7] is 0.738; in assay [9] it was 0.779 (inactive).

The record behind these values is PubChem BioAssay.
